The record followed here is PubChem BioAssay (NCATS).

Results filed as inconclusive are left out. Values without a mark were called inactive. Calls of active or inactive are those of the source. Calls come from the whole dose curve; as a rule, active = well fitted curve in the direction sought with a large enough effect; inconclusive = small, poorly fitted or top-dose-only effect, or another doubt; inactive = no such curve, though single readings can be large; an effect the other way counts as inactive or inconclusive. Where a SMILES comes first, the peptide text is derived from it. [ ]: non-standard residue; d: D form. Ala(indol-2-yl) = N[C@@H](Cc1cc2ccccc2[nH]1)C(=O)O; Aib = CC(C)(N)C(=O)O

Tested on in one experiment: not listed separately
Description: Primary redox qHTS assay for identification of artifact compounds. (AID 1845223).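 Note: 0% = DMSO and 100% = reference compound.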 To be noted: Amplex Red/HRP redox cycling with DTT, fluorescence; series mostly up to 53.8 µM. A digest of the protocol: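 Redox-cycling detection via DTT (250 uM final) oxidation coupled to Amplex Red (25 uM)/HRP (250 mU/mL) in HBSS. 15 min preincubation plus 30 min after DTT, room temperature. Ex/Em 525/598 nm; 4-parameter Hill fit against DMSO and 10 uM DA3003.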
On the technique in general: In qHTS, concentration-response curves come from the screen itself.
In the case of `O=C(OC[C@H]1O[C@@H](Oc2ccc(O)cc2CO)[C@H](O)[C@@H](O)[C@@H]1O)c1ccccc1`, the Potency result is “inactive”. On the same count and under the same terms, as for `CC(=O)O[C@@H]1[C@@H](O)[C@H]2O[C@@H]3C=C(C)[C@@H](O)C[C@]3(CO)[C@]1(C)[C@]21CO1`, the entry is “inactive”. Take `CC(C)(NC(=O)[C@@H](N)Cc1ccc(O)cc1)C(=O)N[C@@H](Cc1cc2ccccc2[nH]1)C(=O)N[C@@H](Cc1ccccc1)C(=O)O` (H-Y[Aib][Ala(indol-2-yl)]F-OH): the redox activity (% of DA3003) is 9.88% [at 11.5 µM]. Consider `C=C1[C@@H](C)[C@H]2[C@H](Cc3ccccc3)NC(=O)[C@]23[C@H](OC(C)=O)/C=C/[C@](C)(O)C(=O)[C@@H](C)C/C=C/[C@H]3[C@@H]1O`, for which the Potency result was “inactive”.

In the case of `COc1ccc2c3c([nH]c2c1)C(C=C(C)C)N1C(=O)C2CCCN2C(=O)C1C3` (configuration not stated), the Potency result is “inactive”. Turning to `C[C@@H]1C[C@@H](O)[C@]2(O)O[C@@H]3C[C@@]4(C=O)C(CC[C@@H]5C4CC[C@]4(C)[C@@](O)(C6=CC(=O)OC6)CC[C@]54O)C[C@H]3OC2O1` (some centres not stated), the Potency entry was “inactive”. Still for that read-out and setting: as for `CC(=O)OC[C@]12C[C@H](OC(=O)CC(C)C)C(C)=C[C@H]1O[C@@H]1[C@H](O)[C@@H](OC(C)=O)[C@@]2(C)[C@@]12CO2`, the entry is “inactive”. `CC[C@H](C)[C@H](NC(=O)[C@H]1CCCCN1C)C(=O)N(COC(=O)CC(C)C)[C@H](C[C@@H](OC(C)=O)c1nc(C(=O)N[C@@H](Cc2ccc(O)cc2)C[C@H](C)C(=O)O)cs1)C(C)C`: the redox activity (% of DA3003) was -0.209% [at 1.02 µM]. Turning to `CN[C@@H]1C[C@H]2O[C@@](C)([C@@H]1OC)n1c3ccccc3c3c4c(c5c6ccccc6n2c5c31)C(=O)NC4`, the Potency result is “inactive”.

With `CC1=C[C@H]2O[C@@H]3C[C@H]4OC(=O)/C=C/C=C/C(=O)OCC/C(C)=C/C(=O)OC[C@@]2(CC1)[C@]4(C)[C@]31CO1`, the Potency entry is “inactive”. For the compound `CC(=O)OC[C@]12C[C@H](OC(=O)CC(C)C)C(C)=C[C@H]1O[C@@H]1[C@H](O)[C@@H](O)[C@@]2(C)[C@]12CO2`, the Potency result was “inactive”. Still for that read-out and setting: the same measure for `CC(=O)OC[C@]12C[C@H](OC(=O)CC(C)C)C(C)=C[C@H]1O[C@@H]1[C@H](O)C[C@@]2(C)[C@]12CO2`: “inactive”; for `C[C@H]1O[C@@H](O[C@H]2CC[C@]3(C=O)C4CC[C@]5(C)[C@@H](C6=CC(=O)OC6)CC[C@]5(O)[C@@H]4CC[C@]3(O)C2)C[C@@H](O)[C@@H]1O` (some centres not stated): “inactive”.

Regarding `C[C@]12CC[C@H](O)C[C@H]1CC[C@@H]1[C@@H]2[C@H](O)C[C@]2(C)[C@@H](c3ccc(=O)oc3)CC[C@]12O`, the Potency result is “inactive”.

Regarding `C[C@H]1O[C@@H](O[C@H]2CC[C@]3(CO)C4CC[C@]5(C)[C@@H](C6=CC(=O)OC6)CC[C@]5(O)[C@@H]4CC[C@H]3C2)[C@H](O)[C@H](O)[C@@H]1O[C@@H]1O[C@H](CO)[C@@H](O)[C@H](O)[C@H]1O` (some centres not stated), the Potency entry is “inactive”. Still for that read-out and setting: as for `CC1=C[C@H]2O[C@@H]3[C@H](O)[C@@H](O)[C@](C)([C@@]2(CO)C[C@@H]1O)[C@]31CO1`, the entry is “inactive”; as for `C[C@H]1O[C@@H](n2cnc3c(N)ncnc32)C[C@@H]1O`, “inactive”; as for `OCc1nnc2n1-c1ccc(Cl)cc1C(c1ccccc1Cl)=NC2`, “inactive”. The same measure, in the same setting: the same measure for `CC[C@H]1C2CC3[C@@H]4N(C)c5ccccc5[C@]45C[C@@H]([C@H]2[C@H]5O)N3[C@@H]1O`: “inactive”. As for `CO[C@@H]1C[C@H](O[C@H]2CC[C@@]3(C)C(CCC4C3CC[C@]3(C)[C@@H](C5=CC(=O)OC5)[C@@H](OC(C)=O)CC43O)C2)O[C@H](C)[C@@H]1O[C@H]1O[C@H](CO[C@@H]2O[C@H](CO)[C@@H](O)[C@H](O)[C@H]2O)[C@@H](O)[C@H](O)[C@H]1O` (some centres not stated), the redox activity (% of DA3003) was 15.6% [at 11.5 µM]. Take `CC1=CC2OC3[C@H](O)C[C@@](C)([C@]34CO4)[C@@]2(CO)[C@H](O)C1=O` (some centres not stated): the Potency entry is “inactive”. Same read-out and setting: the same measure for `C[C@H]1C/C=C/[C@H]2[C@@H]3O[C@]3(C)[C@@H](C)[C@H]3[C@H](Cc4ccccc4)NC(=O)[C@]32OC(=O)O/C=C/[C@@](C)(O)C1=O`: “inactive”. On the same count and under the same terms, the same measure for `CC(C)(C)[C@]1(O)C[C@@H]2OC(=O)C[C@@]23C(=O)O[C@@H]2OC(=O)[C@@H](O)[C@]213`: “inactive”; for `CC(=O)OC[C@]12C[C@H](O)C(C)=C[C@H]1O[C@@H]1[C@H](O)[C@@H](OC(C)=O)[C@@]2(C)[C@]12CO2`: “inactive”. Consider `N#Cc1cn([C@@H]2O[C@H](CO)[C@H](O)[C@@H]2O)c2ncnc(N)c12`, for which the Potency entry is “inactive”.

The subject of the next experiment is CRL-7250. Nature of the experiment: Cytotoxic Profiling of Annotated Libraries Using Quantitative High-Throughput Screening (AID 1296008). For max response: % is set by controls: 0 for no effect and ±100 for the full control effect. Note: nearly all actives have a fitted effect of over 60% in size. Note: potency is the fitted concentration of half-maximal effect. To be noted: Five cell lines viability, CellTiter-Glo ATP luminescence, 48-72 h; max response: hits give low values. A digest of the protocol:
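Compounds were pin-transferred onto cells and incubated 48 or 72 hr at 37 degree Celsius, 95% humidity. CellTiter-Glo was added, plates sat 10 min at room temperature, then ATP-coupled luminescence was imaged as the viability read-out.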
(In general: ATP-based viability assays read luminescence as a measure of living cells.)
Take `O=C(OC[C@H]1O[C@@H](Oc2ccc(O)cc2CO)[C@H](O)[C@@H](O)[C@@H]1O)c1ccccc1`: the max response was 2.78%. Regarding `CC(=O)O[C@@H]1[C@@H](O)[C@H]2O[C@@H]3C=C(C)[C@@H](O)C[C@]3(CO)[C@]1(C)[C@]21CO1`, the Potency is 1010 nM (active). `COc1cc2c(c(OC)c1OC)-c1ccc(SC)c(=O)cc1[C@@H](NC(C)=O)CC2`: the Potency is 9.2 nM (active). With `CC(C)(NC(=O)[C@@H](N)Cc1ccc(O)cc1)C(=O)N[C@@H](Cc1cc2ccccc2[nH]1)C(=O)N[C@@H](Cc1ccccc1)C(=O)O` (H-Y[Aib][Ala(indol-2-yl)]F-OH), the max response was -5.29%.

Take `C=C1[C@@H](C)[C@H]2[C@H](Cc3ccccc3)NC(=O)[C@]23[C@H](OC(C)=O)/C=C/[C@](C)(O)C(=O)[C@@H](C)C/C=C/[C@H]3[C@@H]1O`: the Potency was 259 nM (active). For the compound `COc1ccc2c3c([nH]c2c1)C(C=C(C)C)N1C(=O)C2CCCN2C(=O)C1C3` (configuration not stated), the max response was -26.7%. `C[C@@H]1C[C@@H](O)[C@]2(O)O[C@@H]3C[C@@]4(C=O)C(CC[C@@H]5C4CC[C@]4(C)[C@@](O)(C6=CC(=O)OC6)CC[C@]54O)C[C@H]3OC2O1` (some centres not stated): the Potency is 796 nM (active). Take `CC(=O)OC[C@]12C[C@H](OC(=O)CC(C)C)C(C)=C[C@H]1O[C@@H]1[C@H](O)[C@@H](OC(C)=O)[C@@]2(C)[C@@]12CO2`: the Potency was 89.3 nM (active).

As to `CC[C@H](C)[C@H](NC(=O)[C@H]1CCCCN1C)C(=O)N(COC(=O)CC(C)C)[C@H](C[C@@H](OC(C)=O)c1nc(C(=O)N[C@@H](Cc2ccc(O)cc2)C[C@H](C)C(=O)O)cs1)C(C)C`, the Potency is 4.7 nM (active). The same measure, in the same setting: as for `CN[C@@H]1C[C@H]2O[C@@](C)([C@@H]1OC)n1c3ccccc3c3c4c(c5c6ccccc6n2c5c31)C(=O)NC4`, the figure is 3.7 nM (active); as for `CC1=C[C@H]2O[C@@H]3C[C@H]4OC(=O)/C=C/C=C/C(=O)OCC/C(C)=C/C(=O)OC[C@@]2(CC1)[C@]4(C)[C@]31CO1`, 25.2 nM (active); as for `CC(=O)OC[C@]12C[C@H](OC(=O)CC(C)C)C(C)=C[C@H]1O[C@@H]1[C@H](O)[C@@H](O)[C@@]2(C)[C@]12CO2`, 142 nM (active).

For the compound `CC(=O)OC[C@]12C[C@H](OC(=O)CC(C)C)C(C)=C[C@H]1O[C@@H]1[C@H](O)C[C@@]2(C)[C@]12CO2`, the Potency is 3170 nM (active). `COC1CC(O[C@H]2CC[C@]3(C)C4CC[C@]5(C)[C@@H](C6=CC(=O)OC6)[C@@H](OC(C)=O)C[C@]5(O)C4CC[C@@H]3C2)OC(C)C1O[C@@H]1O[C@H](CO)[C@@H](O)[C@H](O)[C@H]1O` (some centres not stated): the Potency is 385 nM (active). `Cc1c(Cl)c(OCC(=O)N2CCN(C)CC2)nc2sc(C(=O)NC3CC3)c(N)c12`: the max response was -0.463%. Consider `CO[C@H]1[C@H](O)[C@H](O[C@H]2CC[C@]3(C=O)C4CC[C@]5(C)[C@H](C6=CC(=O)OC6)CC[C@]5(O)C4CC[C@@H]3C2)O[C@@H](C)[C@@H]1O` (some centres not stated), for which the Potency was 28.2 nM (active).

For the compound `C[C@H]1O[C@@H](O[C@H]2CC[C@]3(C=O)C4CC[C@]5(C)[C@@H](C6=CC(=O)OC6)CC[C@]5(O)[C@@H]4CC[C@]3(O)C2)C[C@@H](O)[C@@H]1O` (some centres not stated), the Potency was 22.4 nM (active). With `COC1CC(O[C@H]2CC[C@]3(C=O)C4CC[C@]5(C)[C@@H](C6=CC(=O)OC6)CC[C@]5(O)[C@@H]4CC[C@@H]3C2)OC(C)C1O[C@@H]1O[C@H](CO)[C@@H](O[C@@H]2O[C@H](CO)[C@@H](O)[C@H](O)[C@H]2O)[C@H](O)[C@H]1O` (some centres not stated), the Potency is 123 nM (active). Still for that read-out and setting: the same measure for `C[C@]12CC[C@H](O)C[C@H]1CC[C@@H]1[C@@H]2[C@H](O)C[C@]2(C)[C@@H](c3ccc(=O)oc3)CC[C@]12O`: 10.3 nM (active); for `C[C@H]1O[C@@H](O[C@H]2CC[C@]3(CO)C4CC[C@]5(C)[C@@H](C6=CC(=O)OC6)CC[C@]5(O)[C@@H]4CC[C@H]3C2)[C@H](O)[C@H](O)[C@@H]1O[C@@H]1O[C@H](CO)[C@@H](O)[C@H](O)[C@H]1O` (some centres not stated): 1220 nM (active). On to `CC1=C[C@H]2O[C@@H]3[C@H](O)[C@@H](O)[C@](C)([C@@]2(CO)C[C@@H]1O)[C@]31CO1`, for which the Potency is 5800 nM (active). In the case of `C[C@H]1O[C@@H](n2cnc3c(N)ncnc32)C[C@@H]1O`, the max response was 0.373%. Still for that read-out and setting: the same measure for `OCc1nnc2n1-c1ccc(Cl)cc1C(c1ccccc1Cl)=NC2`: 0.641%; for `CC[C@H]1C2CC3[C@@H]4N(C)c5ccccc5[C@]45C[C@@H]([C@H]2[C@H]5O)N3[C@@H]1O`: -2.01%. For the compound `CO[C@@H]1C[C@H](O[C@H]2CC[C@@]3(C)C(CCC4C3CC[C@]3(C)[C@@H](C5=CC(=O)OC5)[C@@H](OC(C)=O)CC43O)C2)O[C@H](C)[C@@H]1O[C@H]1O[C@H](CO[C@@H]2O[C@H](CO)[C@@H](O)[C@H](O)[C@H]2O)[C@@H](O)[C@H](O)[C@H]1O` (some centres not stated), the Potency was 491 nM (active). Still for that read-out and setting: the same measure for `CC[C@@]1(O)C(=O)OCc2c1cc1n(c2=O)Cc2cc3c(OC)cccc3nc2-1`: 5080 nM (active); for `CC1=CC2OC3[C@H](O)C[C@@](C)([C@]34CO4)[C@@]2(CO)[C@H](O)C1=O` (some centres not stated): 3260 nM (active).
